Screens as filed in PubChem BioAssay.
Most compounds without a hit are left out; they make up all but 1.4% or so of the library.
Nrf2 activator: qHTS of Nrf2 Activators; AREc32 ARE-luciferase reporter (MCF7-derived line), luminescence, 24 h; Potency, µM (series often up to 46.1 µM), without a hit: at the top dose activation, hits mostly activators; 0.31% of 410,000 active; AID 624171, 2012; further: potency means the concentration at half of the fitted maximal effect; % of control where 0% means no effect; nearly all actives have a fitted effect of over 65% in size
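AREc32 cells carrying an ARE-driven firefly luciferase reporter were seeded at 1000 cells/well in OPTI-MEM with 5% FBS, then exposed to compound for 24 hr at 37 deg C. Luminescence was read with Steady-Glo after 30 min at RT.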
IL-2 act: qHTS of IL-2 Activators; IL-2 activation reporter assay, cell-based qHTS; stimulated with anti-CD3/CD4/CD28 beads; in transgenic mouse T cells; activation, % (series mostly up to about 46 µM); 0.065% of 360,000 active; AID 652025, 2013; in the data active means activation above about 50%; inconclusive means mostly about 30% to 49%; further: 0% is about no effect
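Using fluorescent plate cytometry, EGFP and DsRed are detected in transgenic mouse T cells stimulated 18 h at 37 degrees C with antibody-coated beads after 60 min compound pretreatment.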
BRCA1 expr act: qHTS Assay to Identify Small Molecule Activators of BRCA1 Expression; MCF7-BRCA1-FFLuc reporter, luminescence, 48 h; response scale: scaled: vehicle 0%, 10 µM genistein 100%; Potency, µM (top dose mostly 46.1 µM), inactives show top-dose activation, actives largely listed as activators; 1.1% of 380,000 active; AID 624202, 2012; further: potency means the concentration at half of the fitted maximal effect; nearly all actives have a fitted effect of over 80% in size
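Using MCF7 cells harboring a BRCA1 firefly luciferase reporter, plated 2 h before compound pinning, the screen measured luminescence after 48 h incubation. Responses were normalized to DMSO and 10 microM genistein, then fitted for concentration-effect.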
a7 integrin act: qHTS for Activators of Integrin-Mediated Alleviation for Muscular Dystrophy | Potency, µM (top dose mostly 38.3 µM), without a hit: at the highest dose activation, usual class: activators | alpha7betagal myoblasts, beta-gal FDG fluorescence, 48 h | AID 624291, 2012 | 0.064% of 350,000 active;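 further: potency means the concentration at half of the fitted maximal effect; 100% = response of the positive control SU9516; nearly all actives have a fitted effect of over 60% in size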
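alpha7betagal+/- myoblasts (passage 13, 250/well) treated 48 h at 37C with compounds at 1:260 dilution of DMSO stock. Lysed, then beta-galactosidase activity read as FDG fluorescence (ex 480/em 540) after 30 min, with pre-read for autofluorescence.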
Chronic BCR inh: qHTS Assay to Find Inhibitors of Chronic Active B-Cell Receptor Signaling | AID 493014, 2011 | 0.05% of 340,000 active | ABC-DLBCL IkBa-CBG/CBR reporter, luminescence ratio, 4 h | Potency, µM (titrated, usually from 46.1 µM), without a hit: at the highest dose activity change, negative = inhibition, most hits filed as inhibitors; active means well fitted inhibition curve with a large enough effect in the signal ratio, with a control signal flat, not every such curve was filed as active; inconclusive means small, poorly fitted or top-dose-only effect, or effect the other way, or a change in a side signal; the % refers to the signal ratio;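 further: potency means the concentration at half of the fitted maximal effect; plate controls were basal doxycycline-induced cells for no effect and cells given 10 µM MG132 for full effect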
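Doxycycline induced both beetle luciferases in TMD8 lymphoma cells; IKK-driven degradation limits the IkappaBalpha-fused green signal, while red luminescence normalises for cell number and nonspecific effects. Compounds tested up to 46 uM, 4 hrs.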
N370S GC mod: qHTS Assay for Inhibitors and Activators of N370S glucocerebrosidase as a Potential Chaperone Treatment of Gaucher Disease. Lysosomal acid glucosylceramidase (Homo sapiens), P04062. N370S GC spleen homogenate, 4MU-glucoside fluorescence. Potency, µM (doses to about 59.4 µM), without a hit: top-dose activity change, negative = inhibition, hits mostly inhibitors. 0.092% of 330,000 active. AID 2101, 2009;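 further: potency means the concentration at half of the fitted maximal effect; 0% = full enzyme activity and -100% = no enzyme basal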
Active calls of the source: *; ? = inconclusive; · = not tested or not shown; [ ] = remark or other dose. Unless noted, the call rests on the fitted dose curve; in most records, active means well fitted curve in the direction sought with a large enough effect; inconclusive means small, poorly fitted or top-dose-only effect, or another doubt; inactive means no such curve, though single readings can be large; an effect the other way counts as inactive or inconclusive.

SMILES	Nrf2 activator	IL-2 act	BRCA1 expr act	a7 integrin act	Chronic BCR inh	N370S GC mod
COc1ccc(CNC(=O)CCn2c(=O)c3cccn3c3ccc(F)cc32)cc1OC	2.1%	·	·	·	·	·
COc1ccc(N=C2C(=S)N(c3ccc(OC)cc3)C(=NS(=O)(=O)c3ccccc3)N2c2ccccc2)cc1	3.3%	-1.4	3.55µM*	13.5%	·	·
COc1ccc(S(=O)(=O)NCCCN2CCCC2=O)c(OC)c1	0.1%	-2.5	-0.8%	1.3%	-6.0%	-0.8%
O=C(CCSCc1ccccc1F)N1CCN(c2ccccn2)CC1	-0.6%	-3.2	10µM*	-6.0%	?	2.5%
Cc1cc(Nc2nn(C)c(N)c2C#N)ccc1F	6.8%	-0.2	46.4%	17.2%	-0.6%	1.2%
O=C(N/N=C/c1cn[nH]c1-c1ccc(F)cc1)c1ccncc1	-0.3%	-0.6	14.1%	14.1µM*	-4.2%	-8.3%
C/C(=N\NC(=O)c1ccoc1C)c1ccccc1	1.7%	-3.4	3.98µM*	27.2%	?	-2.4%
CCCn1c(-c2cccs2)nc2nc3ccccc3nc21	4.47µM*	-2.7	-64.9%	-29.4%	7.1%	?
COc1ccc(/C=C/c2ccc3ccccc3n2)cc1OC	·	·	-24.0%	·	·	·
O=C(NC1CCCCC1)C(=O)c1c[nH]c2ccccc12	3.6%	2.1	12.6µM*	16.1%	?	2.8%
CCCC(=O)C1=C(c2ccc(C)cc2)N(C(=O)CCC)n2cnnc2S1	0.3%	·	·	·	20µM*	·
Cc1ccc(-c2nc(=Nc3c(C)cc(C)cc3C)sn2-c2ccccc2)cc1	·	·	-69.5%	·	·	·
Cc1oc2c(c(C)cc3oc(=O)c(CC(=O)NCCc4ccc(Cl)cc4)c(C)c32)c1C	0.6%	·	·	·	·	·
O=C(/C=C/c1cccc([N+](=O)[O-])c1)N1CCOCC1	12.6µM*	-1.2	16.5%	23.2%	?	7.2%
O=C(Nc1cccnc1)c1cnn2c(C(F)F)cc(C3CC3)nc12	2.3%	-2.0	-34.7%	5.9%	·	9.8%
Cc1ccccc1Nc1nc(N)nc(COC(=O)c2ccc(O)cc2)n1	5.6%[9.22 µM]	0.3	-18.2%	-17.4%	?	-5.2%
c1ccc(-c2cnc(-c3ccccn3)nn2)cc1	?	-0.1	19.5%	7.3%	·	·
COc1ccc(C2=Nn3c(nnc3-c3ccccc3OC)SC2)cc1OC1CCOC1 (centres undefined)	0.0%	-0.5	-83.5%	·	8.2µM*	·
COC(=O)C#CC(=O)OC	·	·	·	·	·	-7.2%
O=C(Nc1ccccc1)C1C2CCCCC21 (centres undefined)	2.6%	0.4	57.1%	?	3.9%	3.3%
COC(=O)c1sccc1NC(=O)c1csc(C)c1	5.01µM*	-0.5	-86.1%	-2.1%[7.66 µM]	-1.9%	11.6%
CC(/C=N/NC(=O)CSc1nnc(SCc2ccccc2)s1)=C\c1ccco1	11.2µM*	1.7	10.7%	0.6%	-0.3%	-4.8%
COc1ccc(-c2csc(N)n2)cc1	2.4%	0.6	10µM*	15.8%	1.8%	-4.0%
C[C@@H]1C[C@@H]2OC(=O)[C@]3(C)[C@H]2[C@@H](OC3(C)O)[C@]2(C)C(=O)C=C[C@H]12 (some centres undefined)	14.1µM*	1.7	-24.2%	-7.4%	?	?
O=C(N/N=C/C(Br)=C/c1ccccc1)c1ccncc1	?	-1.0	-77.3%	-63.8%	?	-17.8%
SMILES	Nrf2 activator	IL-2 act	BRCA1 expr act	a7 integrin act	Chronic BCR inh	N370S GC mod
Cc1cccc(N(CC(=O)NCc2ccccc2)S(C)(=O)=O)c1C	-0.5%	·	·	·	·	·
Nc1c(C(=O)NCc2ccco2)nnn1-c1ccccc1	3.9%	-4.1	12.6µM*	-6.3%	?	-7.8%
O=C(N/N=C/c1ccccc1)c1ccc(-c2ccccc2)cc1	0.0%	-0.3	59.4%	1.6%	3.0%	-9.3%
N#Cc1c(-c2cccs2)cc(-c2cccnc2)nc1N	8.3%	-3.1	-54.3%	-6.6%	?	7.3%
CC1CCCN(C(=S)NCCc2ccccc2)C1 (centres undefined)	1.3%	-2.1	10µM*	-10.9%	1.9%	0.3%
Cc1cc(C(=O)NCCC2=CCCCC2)ccc1[N+](=O)[O-]	2.2%	-0.8	5.01µM*	2.4%	-9.6%	1.7%
N#Cc1cccc(S(=O)(=O)N2CCN(c3nc(-c4cccs4)nc4ccccc34)CC2)c1	·	·	0.0%	·	·	·
COc1ccc(C(=O)O/N=C(\N)c2ccc(Cl)cc2)cc1	4.1%	-1.3	2.51µM*	1.3%	-0.4%	-1.2%
Cc1ccnn1CC(=O)N/N=C/c1cn[nH]c1-c1ccc(F)cc1	0.5%	0.3	-16.3%	-39.8%	4.0%	-0.6%
CC(/C=N/NC(=O)c1cccnc1)=C\c1ccco1	?	0.1	101.6%	11.9%	?	2.0%
Cc1ccccc1NC(=O)c1cc2ccccn2n1	?	0.2	-0.2%	13.2%	?	18.7%
O=C(CCCCCBr)N1CCC(CC2CC(c3ccc(Cl)cc3)=NO2)(C(=O)NCC2CCCCC2)CC1 (centres undefined)	4.2%	63.4*	28.1%	5.8%	9.6%	-4.2%
O=C(NCCC1=CCCCC1)c1ccc(Br)o1	0.7%	-2.6	73.4%	6.6%	?	4.2%
Nc1ccc2nc(-c3ccccn3)[nH]c2c1	8.2%	0.8	11.2µM*	0.3%	?	-13.0%
COc1ccc2cc3c(N)c(C(=O)NCc4ccco4)sc3nc2c1	6.0%	0.8	5.62µM*	-20.3%	?	-0.9%
CC(C)C[C@H](NC(=O)[C@H](CO)NC(=O)CNC(=O)[C@H](CCCCN)NC(=O)[C@H](CCCN=C(N)N)NC(=O)[C@H](C)NC(=O)[C@H](Cc1ccccc1)NC(=O)[C@@H](N)CCCN=C(N)N)C(=O)N[C@@H](CCCN=C(N)N)C(=O)N[C@@H](CCC(N)=O)C(=O)N[C@@H](CCCCN)C(=O)N[C@@H](CC(N)=O)C(=O)N[C@H](C(=O)O)C(C)C	·	·	·	·	·	-0.3%
COc1ccc2nc(/C=N/NC(=O)CCNC(=O)OC(C)(C)C)ccc2c1	3.9%	-0.8	6.31µM*	-15.1%	-9.5%	16.2%
Cc1ccc(Nc2nnns2)cc1	-0.3%	-0.8	-13.2%	-7.0%	4.4%	3.4%
COc1cccc(CN(C(=O)c2cccc(C)c2)C2CCS(=O)(=O)C2)c1 (centres undefined)	-0.9%	·	·	·	·	·
O=[N+]([O-])c1cccc(-c2nnc(-c3ccccc3F)o2)c1	12.6µM*	-0.4	?	-12.8%	?	-10.9%
Clc1ccc(-c2csc3ncnc(Sc4nnnn4C4CC4)c23)cc1	·	·	-78.5%	·	·	·
